# In ChEMBL document CHEMBL1157539, “Thousands of chemical starting points for antimalarial lead identification” (Nature, 2010):
# Columns and labels:
# Type in all cases: functional
# Plasmodium falciparum [1] = assay: GSK_TCMDC: Inhibition of Plasmodium falciparum 3D7 in whole red blood cells, using parasite LDH activity as an index of growth. Test compounds present at 2uM
# Plasmodium falciparum [2] = assay: GSK_TCMDC: Inhibition of Plasmodium falciparum Dd2 in whole red blood cells, using parasite LDH activity as an index of growth. Test compounds present at 2uM
# HepG2 = assay: GSK_TCMDC: Percent inhibition of human HepG2 cell line. Test compounds present at 10uM.
SMILES,Inhibition (Plasmodium falciparum [1]),Inhibition (Plasmodium falciparum [2]),Inhibition (HepG2)
Fc1ccc(CNc2ccc3ncc(-c4cccnc4)n3n2)cc1,87%,7%,7%
O=C(c1cccc(-c2cccc(-c3nc4cc(C(F)(F)F)ccc4[nH]3)c2)c1)N1CCCCC1CN1CCC(O)C1 (stereo unspecified),91%,100%,51%
Cc1cccc2sc(N(CCCn3ccnc3)C(=O)C=Cc3cccs3)nc12.Cl,91%,9%,0%
Cc1cc(NC2CCCC2)nc(Nc2ccc(F)cc2)n1,100%,74%,22%
Cc1cc(C)cc(Oc2c(C(F)(F)F)oc3c(CN4CC(C)OC(C)C4)c(O)ccc3c2=O)c1 (stereo unspecified),89%,54%,5%
Cc1cc(CNCCCCCCCNCc2ccc(Cl)cc2)ccc1O,97%,0%,13%
COCCNCc1ncsc1-c1ccc2c(Nc3cc(O)c(Cl)cc3F)ccnc2c1,100%,92%,0%
O=S(=O)(Nc1ccc(CCN2CCCCC2CCN2CCCC2)cc1)c1cccc2cccnc12 (stereo unspecified),100%,0%,20%
Cl.N=C(N)NN=Cc1c2ccccc2c(Cl)c2c(Cl)cccc12,91%,72%,71%
CN1CCN(CCCN(Cc2csc(-c3ccc(CNCc4ccccc4)cc3)n2)S(=O)(=O)c2ccc(F)cc2)CC1.O=C(O)C(F)(F)F,100%,80%,21%
Cc1cc(-c2ccc3c(c2)CCN(CCCOc2ccc4c(c2)CCN4C(=O)/C=C/c2ccccc2Cl)CC3)no1,88%,50%,52%
CCc1c(C)nc(-n2nc(C)cc2NC(=O)CC(c2ccccc2)c2ccccc2)[nH]c1=O,97%,98%,41%
COc1ccc2nccc([C@@H](O)CN3CCC(NCCOc4ccc(F)cc4F)CC3)c2c1.O=C(O)C(=O)O,100%,68%,13%
COc1cc2nc(N(C)C)nc(Nc3ccc(OCc4ccccc4)cc3)c2cc1OC,100%,100%,91%
O=C(NCc1cccc2ccccc12)C1CCCN(C(=O)c2ccc(O)c(-c3ccc(Cl)c(Cl)c3)c2)C1 (stereo unspecified),92%,23%,1%
O=C(O)C(F)(F)F.OC1CCCN(Cc2cccc(-c3ccc(-c4nc5cc(F)ccc5[nH]4)cc3)c2)C1 (stereo unspecified),100%,42%,16%
CN(C)CCNc1ncnc2c1[nH]c1ccc(Br)cc12,100%,7%,2%
CCN(CCNC(=O)C1CCN(c2cc(-c3cccc(C)c3)ncn2)CC1)Cc1ccccc1,83%,72%,24%
Fc1ccc2[nH]ccc(=NN=CC=Cc3ccccc3)c2c1,96%,77%,29%

SMILES,Inhibition (Plasmodium falciparum [1]),Inhibition (Plasmodium falciparum [2]),Inhibition (HepG2)
O=C(Nc1ccc(OC2CCN(Cc3ccsc3)CC2)c(Cl)c1)c1ccco1.O=C(O)C(F)(F)F,87%,85%,7%
Oc1cccc(Nc2nc(NCc3ccco3)c3ccccc3n2)c1,100%,74%,9%
CS(=O)(=O)CCNCc1ccc(-c2ccc3c(Nc4ccc(Cl)cc4F)ccnc3c2)o1,99%,98%,6%
CCN(CC)CCN(Cc1ccc(-c2ccc(C(F)(F)F)cc2)cc1)C(=O)Cn1cc(Cc2cnn(C)c2)c(=O)nc1/C=C/c1cccc(F)c1F.O=C(O)C(O)C(O)C(=O)O,95%,98%,11%
Clc1ccc(Nc2nc3ccc(Cl)cc3nc2Nc2ccc(Cl)cc2)cc1,99%,99%,79%
COc1ccc(NC(=O)[C@H](CC(C)C)Nc2ccnc(Nc3ccccc3)n2)cc1.O=C(O)C(F)(F)F,92%,32%,0%
COc1ccc2[nH]ccc(=NN=Cc3ccc(N(C)C)cc3)c2c1,100%,95%,4%
O=C(O)C(F)(F)F.Oc1ccc(CCNc2nc(NCc3ccccc3Oc3ccc(C(F)(F)F)cc3)nc(N3CCNCC3)n2)cc1,86%,2%,26%
CCc1ccc(CN2CCC(CN(c3ccc(N4CCOCC4)c(F)c3)S(=O)(=O)c3ccc(C(C)(C)CC)cc3)CC2)cc1.Cl,93%,94%,26%
O=C(O)C(F)(F)F.c1ccc(CN2CCC(NCc3ccccc3-c3ccc(CNC4CCCC4)cc3)CC2)cc1,100%,33%,38%
Cc1cccc2nc(-c3ccc(-c4cccc(CN5CCN(CCN6CCOCC6)CC5)c4)s3)[nH]c12.O=C(O)C(F)(F)F,100%,83%,33%
CCCCCCN1CCC(CNCc2cccc(Cl)c2)CC1.O=C(O)C(F)(F)F,85%,13%,8%
COc1ccc(CN2CCC(Oc3cccc(NC(=O)c4ccc(C(F)(F)F)cc4)c3)CC2)cc1.O=C(O)C(F)(F)F,95%,20%,35%
CC(C)CC(=O)N1CCNC[C@@H]1C(=O)NC1CC1.O=C(O)C(F)(F)F,82%,0%,0%
O=C1Nc2cccc3c2C1(CCCCN1CCC(c2c[nH]c4cc(C(F)(F)F)ccc24)CC1)CCC3 (stereo unspecified),99%,79%,99%
CC(C)NCC(O)Cn1c2ccc(Br)cc2c2cc(Br)ccc21 (stereo unspecified),99%,100%,100%
CCCSc1nc2c(c(=O)n1CCc1ccccc1)C1(CCCC1)Cc1ccccc1-2,99%,53%,46%
CC(C)(C)C1CCC(CC2=C(C(=O)O)c3ccccc3C2=O)CC1 (stereo unspecified),91%,56%,0%
